Laboratory results reported in PubChem BioAssay AID1159580 (chemical genetic matrix, 2015).
Among all 5,500 compounds or so, about 2,000 (36%) were called active. Inconclusive results (about 18%) are left out. Cut-off read from the data, not from the text of the source: active = normalized growth mostly below about 0.91 (no sharp cut-off); inconclusive = no clear call, values can overlap the other calls; inactive = mostly above about 0.92. This is one part of the list.

Test: chemical genetic growth profiling, strain panel (AID 1159580);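 note: tested at 20 µM; growth read once vehicle control cultures reached saturation at 30 °C; 1 = growth at the plate median or of vehicle wells; lower values mean less growth of the strain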
Conditions: growth OD
[1] = S. cerevisiae deletion strains, locus YAL013W, strain DEP1, stronger effect = lower value
[2] = S. cerevisiae deletion strains, locus YBR229C, strain ROT2, stronger effect = lower value
[3] = S. cerevisiae deletion strains, locus YDL101C, strain DUN1, stronger effect = lower value
[4] = S. cerevisiae deletion strains, locus YDR150W, strain NUM1, stronger effect = lower value
[5] = S. cerevisiae deletion strains, locus YEL061C, strain CIN8, stronger effect = lower value
[6] = S. cerevisiae deletion strains, locus YGR078C, strain PAC10, stronger effect = lower value
[7] = S. cerevisiae deletion strains, locus YGR229C, strain SMI1, stronger effect = lower value
[8] = S. cerevisiae deletion strains, locus YHR030C, strain SLT2, stronger effect = lower value
[9] = S. cerevisiae deletion strains, locus YHR087W, strain rtc3, stronger effect = lower value
[10] = S. cerevisiae deletion strains, locus YJR043C, strain POL32, stronger effect = lower value
[11] = S. cerevisiae deletion strains, locus YJR075W, strain HOC1, stronger effect = lower value
[12] = S. cerevisiae deletion strains, locus YLR039C, strain RIC1, stronger effect = lower value
[13] = S. cerevisiae deletion strains, locus YLR058C, strain SHM2 (second series), stronger effect = lower value
[14] = S. cerevisiae deletion strains, locus YLR085C, strain ARP6, stronger effect = lower value
[15] = S. cerevisiae deletion strains, locus YLR262C, strain YPT6, stronger effect = lower value
[16] = S. cerevisiae deletion strains, locus YML094W, strain GIM5, stronger effect = lower value
[17] = S. cerevisiae deletion strains, locus YMR219W, strain ESC1, stronger effect = lower value
[18] = S. cerevisiae deletion strains, locus YMR263W, strain SAP30, stronger effect = lower value
[19] = S. cerevisiae deletion strains, locus YNL153C, strain GIM3, stronger effect = lower value
[20] = S. cerevisiae deletion strains, locus YNL298W, strain CLA4 (second series), stronger effect = lower value
[21] = S. cerevisiae deletion strains, locus YNL322C, strain KRE1, stronger effect = lower value
[22] = S. cerevisiae deletion strains, locus YNR030W, strain Alg12, stronger effect = lower value
[23] = S. cerevisiae deletion strains, locus YOL006C, strain TOP1, stronger effect = lower value
[24] = S. cerevisiae deletion strains, locus YPL055C, strain LGE1, stronger effect = lower value
[25] = S. cerevisiae deletion strains, locus YPL241C, strain CIN2, stronger effect = lower value
[26] = S. cerevisiae deletion strains, locus YPR135W, strain CTF4, stronger effect = lower value
[27] = S. cerevisiae strains, strain wild type, stronger effect = lower value

Measured: normalized growth

COc1cccc(-c2nc(C#N)c(N)o2)c1
inactive: [1] 0.987 | [2] 0.996 | [3] 0.995 | [4] 0.983 | [5] 1.02 | [6] 0.996 | [8] 0.708 | [9] 1 | [10] 0.968 | [11] 0.992 | [12] 0.945 | [13] 0.99 | [14] 0.79 | [15] 0.979 | [16] 1.01 | [17] 0.989 | [18] 0.944 | [19] 0.987 | [20] 0.946 | [21] 1.01 | [22] 0.989 | [23] 0.796 | [24] 0.966 | [25] 0.953 | [26] 0.871 | [27] 0.958
active: [7] 0.938

c1cc2c(cc1N=C1SCC3CCCCN13)OCO2 (configuration not stated)
inactive: [1] 1 | [2] 1.01 | [3] 1.02 | [4] 1.05 | [5] 0.991 | [6] 1.01 | [7] 0.997 | [8] 1.05 | [9] 0.995 | [10] 1.03 | [11] 1.03 | [12] 0.983 | [13] 1 | [14] 0.932 | [15] 1.12 | [16] 0.973 | [17] 1 | [18] 1.01 | [19] 1.02 | [20] 0.974 | [21] 1 | [22] 1 | [24] 0.996 | [25] 0.953 | [26] 1.05 | [27] 1

NC(=S)COc1ccccc1Cl
active: [14] 0.624 | [20] 0.799 | [23] 0.294
inactive: [1] 0.998 | [2] 0.985 | S. cerevisiae deletion strains, locus YCL061C, strain MRC1, stronger effect = lower value 1 | [3] 1 | S. cerevisiae deletion strains, locus YDL134C, strain PPH21, stronger effect = lower value 0.981 | [4] 0.998 | [5] 0.931 | [6] 1.03 | [8] 0.794 | [9] 1.04 | S. cerevisiae deletion strains, locus YJL187C, strain SWE1, stronger effect = lower value 0.983 | [10] 0.994 | [11] 1.01 | S. cerevisiae deletion strains, locus YKL190W, strain CNB1, stronger effect = lower value 0.968 | [12] 0.796 | [13] 0.982 | [15] 0.887 | [16] 0.947 | [17] 0.982 | [18] 1.01 | [19] 0.971 | [21] 0.994 | [22] 0.95 | [24] 1.04 | [25] 0.891 | [26] 0.801
